From PubChem BioAssay (EPA / NIEHS) come the findings set out here.

Activity calls are given as the source filed them. How the source made its calls: active means hit-call score of the fitted dose curve at least 0.9, where 1 is the maximum; inactive means score below 0.9.

Read-out in the experiment: Tissue Factor, F3 (gene 2152)
As to the kind of experiment: BSK_LPS_TissueFactor: BioMAP Diversity Plus: LPS Assay for Tissue Factor Biomarker Activity (AID 2283084). The settings on record: primary human HUVEC with PBMC; actives raise or lower the signal. Here is the method: BSK_LPS is a cell-based, multiplexed-readout assay that uses umbilical vein endothelium and peripheral blood mononuclear cells, a human vascular primary cell co-culture, with measurements taken at 24 hours after chemical dosing in a 96-well plate.BSK_LPS_TissueFactor is an assay component measured in the BSK_LPS assay. It measures CD142 Tissue Factor antibody related to regulation of gene expression using ELISA technology.Data from the assay component BSK_LPS_TissueFactor was analyzed into 1 assay endpoint. This assay endpoint, BSK_LPS_TissueFactor, was analyzed with bidirectional fitting relative to DMSO as the negative control and baseline of activity. Using a type of binding reporter, gain or loss-of-signal activity can be used to understand changes in the signaling as they relate to the gene F3. Furthermore, this assay endpoint can be referred to as a primary readout, because this assay has produced multiple assay endpoints where this one serves a signaling function. To generalize the intended target to other relatable targets, this assay endpoint is annotated to the cytokine intended target family, where the subfamily is coagulation factor.
The levels of cell surface (or secreted, indicated by the prefix "s") biomarker endpoints were measured by ELISA. Overt cytotoxicity to cells in confluent adherent cultures (all systems other than the BT system) was assessed by measuring total protein levels using sulforhodamine B (SRB) staining in parallel cultures at the time of biomarker measurements, indicated as SRB endpoints. For proliferation assays for adherent cell types, individual cell types are cultured at sub-confluence and relative cell numbers quantified by SRB staining at time points optimized for each system (48 h: 3C and CASM3C systems; 72 h: BT and HDF3CGF systems; 96 h: SAg system). SRB was performed by staining cells with 0.1% SRB after fixation with 10% TCA and reading wells at 560 nm.Viability and proliferation of PBMC (T cells) was quantified by Alamar Blue reduction for the SAg and BT systems. For PBMC viability (referred to as PBMC Cytotoxicity within the assay endpoint names), cells were plated (75,000/well in a 96-well plate) and then chemical samples added for 1 h before addition of activators, SEB and TSST-1 (20 ng/mL final concentration each). Cells were incubated for 90 h. Then, Alamar Blue (20 uL/well) (Invitrogen, Cat DAL1100) was added for 6 h, and the plates were read with a fluorescence microplate reader at 546/580 nm (excitation/emission). For PBMC proliferation, cells were plated and activated as above but incubated for only 16 h prior to addition of Alamar Blue. Plates were read after 6 h.
Take `CC(=O)[C@@]1(O)CC[C@H]2[C@@H]3CCC4=CC(=O)CC[C@]4(C)[C@H]3CC[C@@]21C`: the outcome was inactive. In the case of `Cc1c(C)c2c(c(C)c1O)CCC(C)(COc1ccc(CC3SC(=O)NC3=O)cc1)O2` (stereo not given), the AC50 was 34.8 µM (active). As for `c1ccc2occc2c1`, the result was inactive. On the same count and under the same terms, then `CCC(C)N(C)C(=O)c1cc2ccccc2c(-c2ccccc2Cl)n1` (stereo not given), with “inactive”. Still for that read-out and setting: then `O=C1NC(=O)C(c2ccccc2)(c2ccccc2)N1`, with “inactive”.

Take `Oc1ccccc1O`: the outcome was inactive. Turning to `NC=O`, the result was inactive. On the same count and under the same terms, then `NC1CCCCC1`, with “inactive”. Still for that read-out and setting: then `CS(=O)(=O)c1ccc([C@@H](C[C@H]2CCC(=O)C2)C(=O)Nc2cnccn2)cc1Cl`, with “inactive”. The same measure, in the same setting: to `O=C1O[C@H]([C@H](O)CO)C(O)=C1O` belongs “inactive”; to `COc1ccc(OC(F)(F)F)cc1CN[C@H]1CCCN[C@H]1c1ccccc1`, “inactive”. As to `COC(=O)[C@H]1[C@H]2C[C@@H]3c4[nH]c5cc(OC)ccc5c4CCN3C[C@H]2C[C@@H](OC(=O)c2cc(OC)c(OC)c(OC)c2)[C@@H]1OC`, the AC50 is 7.64 µM (active).

Consider `O=NO`, for which the result was inactive. Consider `Nc1nc(=S)c2[nH]cnc2[nH]1`, for which the result was inactive.

Consider `CCCC[C@H]1CN(CC2CCOCC2)C(=O)OC12CCN(C1(C)CCN(C(=O)c3c(C)ncnc3C)CC1)CC2`, for which the outcome was inactive. As for `Nc1nc(Cl)nc2c1ncn2[C@H]1C[C@H](O)[C@@H](CO)O1`, the AC50 was 3.37 µM (active). `CSc1ccc(Oc2ccc(S(N)(=O)=O)cc2CN(C)C)cc1C`: the result was inactive. On the same count and under the same terms, then `COc1ccc(C(=O)Nc2nc3ccccc3c(NCc3ccccc3)c2C#N)cc1`, with “inactive”; and `CN(C)CCCN1c2ccccc2Sc2ccc(Cl)cc21`, with “inactive”. The same measure, in the same setting: then `CC(C)(C)c1ccccc1`, with “inactive”; and `N[C@@H](Cc1c[nH]c2ccccc12)C(=O)O`, with “inactive”. In the case of `OCC(CO)n1cnc(-c2ccc(F)cc2)c1-c1ccnc(Oc2ccccc2)n1`, the AC50 is 0.532 µM (active). For the compound `CN(C)CCCN(C)CCCN(C)C`, the result was inactive. On the same count and under the same terms, to `CCCCC(CC)COP(=O)(OCC(CC)CCCC)OCC(CC)CCCC` (stereo not given) belongs “inactive”; to `CCOCCOCCO`, “inactive”; to `NCCOCCOCCN`, “inactive”. On the same count and under the same terms, then `CC(C)c1cccc(C(C)C)c1NC(=O)NS(=O)(=O)c1cc(C(C)(C)O)co1`, with “inactive”; and `CCCCc1nc2cccnc2n1Cc1ccc(-c2ccccc2-c2nnn[nH]2)cc1`, with “inactive”.

Take `COC(=O)CCCC(=O)OC`: the result was inactive. Turning to `CC(C)(O)c1ccc(CNC(=O)c2cccnc2Oc2ccc(F)cc2)cc1`, the result was inactive.

Consider `O=C(O)c1cccnc1`, for which the result was inactive.

In the case of `NC(=Nc1ccccc1)Nc1ccccc1`, the result was inactive. Turning to `CC(=O)OC1CC(C)OC(C)O1` (stereo not given), the outcome was inactive.

For the compound `O=C(N[C@@H](c1ccccc1)[C@@H]1CCCCN1)c1cccc(C(F)(F)F)c1Cl`, the outcome was inactive. On to `C=CCc1ccc(OC)c(OC)c1`, for which the result was inactive. On the same count and under the same terms, then `C=CCCCCCCCCCCCC`, with “inactive”; and `O=C(O)c1[nH]n(-c2ccc(S(=O)(=O)O)cc2)c(=O)c1N=Nc1ccc(S(=O)(=O)O)cc1`, with “inactive”; and `CCc1cc(C2=C(C(=O)O)N(c3ccccc3C(F)(F)F)S(=O)(=O)c3ccccc32)cc2c1OCO2`, with “inactive”.

On to `C/C=C/c1ccc(OC)cc1`, for which the outcome was inactive. As for `C#CC(O)C(CC)CCCC` (stereo not given), the outcome was inactive.
